From the supplement of paper PMC6897291

Experiments:
U-2932 [1] = assay: growth inhibition by drug alone (1 - RLU/untreated control) (fraction); higher = stronger inhibition; details: 177Lu-lilotomab satetraxetan 0 ug/ml
How it was run: (§1)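 With or without 18 h pretreatment by a radiolabelled anti-CD37 antibody conjugate (~600 MBq/mg; 0.5 µg/ml RIVA, 1 µg/ml U-2932), RIVA and U-2932 cells were washed and plated at 3,000 cells/well. Pre-printed compound doses were 10/100 nM for RIVA and 10/1,000 nM for U-2932. Growth inhibition uses RealTime-Glo RLU relative to the untreated no-drug wells. The calculation is 1 − RLU/mean of 48 such wells per plate, with reads daily from day 3 after 1 h at 37°C.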

RIVA [2] = assay: as above; details: 177Lu-lilotomab satetraxetan 0 ug/ml
How it was run: as §1

U-2932 [3] = assay: growth inhibition by drug plus 177Lu-lilotomab satetraxetan (1 - RLU/untreated control) (fraction); higher = stronger inhibition; details: 177Lu-lilotomab satetraxetan 1 ug/ml
How it was run: as §1

RIVA [4] = assay: as above; details: 177Lu-lilotomab satetraxetan 0.5 ug/ml
How it was run: as §1

| Structure (SMILES) | growth inhibition by drug alone (U-2932 [1]; 10 nM, time (day): 3) | growth inhibition by drug alone (U-2932 [1]; 10 nM, time (day): 4) | growth inhibition by drug alone (U-2932 [1]; 10 nM, time (day): 5) | growth inhibition by drug alone (U-2932 [1]; 10 nM, time (day): 6) | growth inhibition by drug alone (U-2932 [1]; 1000 nM, time (day): 3) | growth inhibition by drug alone (U-2932 [1]; 1000 nM, time (day): 4) | growth inhibition by drug alone (U-2932 [1]; 1000 nM, time (day): 5) | growth inhibition by drug alone (U-2932 [1]; 1000 nM, time (day): 6) | growth inhibition by drug alone (RIVA [2]; 10 nM, time (day): 3) | growth inhibition by drug alone (RIVA [2]; 10 nM, time (day): 4) | growth inhibition by drug alone (RIVA [2]; 10 nM, time (day): 5) | growth inhibition by drug alone (RIVA [2]; 10 nM, time (day): 6) | growth inhibition by drug alone (RIVA [2]; 100 nM, time (day): 3) | growth inhibition by drug alone (RIVA [2]; 100 nM, time (day): 4) | growth inhibition by drug alone (RIVA [2]; 100 nM, time (day): 5) | growth inhibition by drug alone (RIVA [2]; 100 nM, time (day): 6) | growth inhibition by drug plus 177Lu-lilotomab satetraxetan (U-2932 [3]; 10 nM, time (day): 3) | growth inhibition by drug plus 177Lu-lilotomab satetraxetan (U-2932 [3]; 10 nM, time (day): 4) | growth inhibition by drug plus 177Lu-lilotomab satetraxetan (U-2932 [3]; 10 nM, time (day): 5) | growth inhibition by drug plus 177Lu-lilotomab satetraxetan (U-2932 [3]; 10 nM, time (day): 6) | growth inhibition by drug plus 177Lu-lilotomab satetraxetan (U-2932 [3]; 1000 nM, time (day): 3) | growth inhibition by drug plus 177Lu-lilotomab satetraxetan (U-2932 [3]; 1000 nM, time (day): 4) | growth inhibition by drug plus 177Lu-lilotomab satetraxetan (U-2932 [3]; 1000 nM, time (day): 5) | growth inhibition by drug plus 177Lu-lilotomab satetraxetan (U-2932 [3]; 1000 nM, time (day): 6) | growth inhibition by drug plus 177Lu-lilotomab satetraxetan (RIVA [4]; 10 nM, time (day): 3) | growth inhibition by drug plus 177Lu-lilotomab satetraxetan (RIVA [4]; 10 nM, time (day): 4) | growth inhibition by drug plus 177Lu-lilotomab satetraxetan (RIVA [4]; 10 nM, time (day): 5) | growth inhibition by drug plus 177Lu-lilotomab satetraxetan (RIVA [4]; 10 nM, time (day): 6) | growth inhibition by drug plus 177Lu-lilotomab satetraxetan (RIVA [4]; 100 nM, time (day): 3) | growth inhibition by drug plus 177Lu-lilotomab satetraxetan (RIVA [4]; 100 nM, time (day): 4) | growth inhibition by drug plus 177Lu-lilotomab satetraxetan (RIVA [4]; 100 nM, time (day): 5) | growth inhibition by drug plus 177Lu-lilotomab satetraxetan (RIVA [4]; 100 nM, time (day): 6) |
| --- | --- | --- | --- | --- | --- | --- | --- | --- | --- | --- | --- | --- | --- | --- | --- | --- | --- | --- | --- | --- | --- | --- | --- | --- | --- | --- | --- | --- | --- | --- | --- | --- |
| COc1cc(Nc2ncc3c(n2)-c2ccc(Cl)cc2C(c2c(F)cccc2OC)=NC3)ccc1C(=O)O [MLN8237 (Alisertib)] | 0.00882 | -0.00518 | -0.0513 | -0.269 | 0.101 | 0.128 | 0.153 | 0.291 | -0.00668 | -0.0776 | -0.136 | -0.266 | 0.624 | 0.553 | 0.569 | 0.599 | 0.0071 | 0.0562 | 0.0508 | 0.126 | 0.21 | 0.278 | 0.316 | 0.459 | 0.398 | 0.551 | 0.559 | 0.572 | 0.754 | 0.81 | 0.845 | 0.873 |
| COCC[n+]1c2c(n(Cc3cnccn3)c1C)C(=O)c1ccccc1C2=O | 0.948 | 0.947 | 0.963 | 0.974 | 0.989 | 0.989 | 0.989 | 0.989 | 0.984 | 0.981 | 0.98 | 0.981 | 0.98 | 0.979 | 0.98 | 0.979 | 0.945 | 0.95 | 0.969 | 0.977 | 0.988 | 0.988 | 0.989 | 0.991 | 0.988 | 0.985 | 0.986 | 0.986 | 0.986 | 0.989 | 0.989 | 0.989 |
| Cc1oc(S(=O)(=O)N2CCCCC2)cc1NC(=O)Nc1ccccc1 | 0.104 | 0.0184 | -0.0595 | -0.0798 | -0.0127 | 0.0108 | -0.117 | -0.249 | 0.0245 | 0.075 | -0.0191 | -0.188 | 0.0283 | 0.0927 | 0.052 | -0.0369 | 0.0412 | 0.101 | 0.11 | 0.174 | -0.0876 | 0.0154 | -0.000234 | 0.0155 | 0.422 | 0.557 | 0.585 | 0.576 | 0.511 | 0.598 | 0.601 | 0.574 |
| CC1(C)CCC(c2ccc(Cl)cc2)=C(CN2CCN(c3ccc(C(=O)NS(=O)(=O)c4ccc(N[C@H](CCN5CCOCC5)CSc5ccccc5)c(S(=O)(=O)C(F)(F)F)c4)cc3)CC2)C1 [ABT-263 (Navitoclax)] | -0.00418 | -0.0018 | -0.0135 | 0.024 | 0.0839 | 0.635 | 0.85 | 0.894 | 0.116 | 0.0668 | 0.0479 | -0.0157 | 0.977 | 0.976 | 0.975 | 0.974 | -0.0296 | -0.00166 | 0.0241 | 0.15 | 0.115 | 0.591 | 0.816 | 0.904 | 0.568 | 0.593 | 0.605 | 0.604 | 0.984 | 0.983 | 0.983 | 0.983 |
| COc1ccc(COc2cc3oc(=O)c4cc(C(C)O)ccc4c3cc2OC)cc1 (centres undefined) [Palomid 529] | 0.0334 | 0.0194 | -0.0368 | -0.114 | -0.0247 | 0.00321 | -0.0394 | -0.242 | 0.0296 | 0.0604 | -0.0136 | -0.281 | -0.0737 | -0.0625 | -0.0557 | -0.118 | -0.0294 | 0.00126 | 0.0363 | 0.0704 | -0.0939 | 0.0227 | 0.013 | 0.0753 | 0.337 | 0.478 | 0.494 | 0.503 | 0.321 | 0.445 | 0.454 | 0.453 |
| COC(=O)Nc1ccc(-c2nc(N3CCOCC3)c3cnn(C4CCN(C(=O)OC)CC4)c3n2)cc1 | 0.122 | 0.107 | 0.0346 | -0.00417 | 0.454 | 0.381 | 0.375 | 0.388 | 0.0376 | 0.1 | 0.0593 | -0.105 | 0.0485 | 0.0181 | 0.033 | 0.00434 | 0.113 | 0.147 | 0.233 | 0.252 | 0.395 | 0.315 | 0.348 | 0.433 | 0.624 | 0.663 | 0.677 | 0.664 | 0.468 | 0.537 | 0.55 | 0.563 |
| NC(=O)c1ccc2nc(-c3ccc(Oc4ccc(Cl)cc4)cc3)[nH]c2c1 | 0.00125 | 0.0235 | 0.00264 | -0.0848 | -0.16 | -0.101 | -0.0954 | -0.129 | -0.00863 | -0.0511 | -0.0793 | -0.24 | -0.111 | -0.096 | -0.133 | -0.184 | 0.0152 | 0.0513 | 0.0592 | 0.129 | -0.283 | -0.107 | -0.0258 | 0.0425 | 0.4 | 0.51 | 0.52 | 0.516 | 0.455 | 0.517 | 0.523 | 0.501 |
